Compounds with a hit are over-represented: about 2.4% of the library has one in this group of screens.
SENP8 block-1: inhibitors of human SENP8 protease. AID 2540. inhibition, % at 10 µM. purified SENP8, Z-RLRGG-aminoluciferin cleavage, luminescence. Q96LD8. 330,000 compounds, 1.2% hits; in the data active = inhibition above about 50%
Target sequence (Q96LD8 whole entry, looked up): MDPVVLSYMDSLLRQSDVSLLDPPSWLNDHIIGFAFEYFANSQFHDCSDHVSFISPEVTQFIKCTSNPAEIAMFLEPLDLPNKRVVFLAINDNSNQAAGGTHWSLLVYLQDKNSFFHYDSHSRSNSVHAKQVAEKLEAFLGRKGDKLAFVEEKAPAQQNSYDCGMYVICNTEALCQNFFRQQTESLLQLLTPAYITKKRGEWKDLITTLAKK
SENP6 block: blocks the human protease SENP6; Q9GZR1; Recombinant SENP6 catalytic domain, aminoluciferin luminescence; inhibition, % at 10 µM; 330,000 compounds, 1.8% hits;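 active = inhibition above about 50% at the single tested dose, limit read from the data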
Platelet DG rel: platelet dense granule release activity; AID 1663; human platelet-rich plasma, SFLLRN dense granule ATP release, luminescence; inhibition, %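 (compounds screened at 7.5 µM in platelet-rich plasma)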; 300,000 compounds, 0.22% hits;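 active = mean replicate score, as percent of positive control, at or above 50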
SENP8 block-2: inhibitors of human SENP8 protease; inhibition, % at 20 µM; recombinant SENP8, Nedd8 substrate fluorescence; 360,000 compounds, 0.64% hits; AID 602440; in the data active = inhibition mostly above about 40%, no sharp cut-off; inactive = mostly below about 27%
SENP7 block: blocks the human protease SENP7. Q9BQF6. recombinant SENP7, Z-RLRGG-aminoluciferin luminescence, 40 min. inhibition, % at 5 µM. 330,000 compounds, 1.5% hits;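 active = inhibition above about 50% at the single test dose, limit read from the data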
SENP8 conf: confirmation of human SENP8 protease inhibitors. AID 488912. 6,200 compounds, 40% hits. inhibition, % at 12.5 µM. Recombinant SENP8, Z-RLRGG-aminoluciferin luminescence, 60 min. shares compounds with SENP7 block;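 active = mean inhibition across replicates above about 50%, limit read from the data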
SENP6 confirm: confirmation of human SENP6 protease inhibitors | shares compounds with SENP7 block | recombinant SENP6, Z-RLRGG-aminoluciferin luminescence | inhibition, % at 12.5 µM | 6,200 compounds, 58% hits | AID 488915
SENP7 confirm: human SENP7 inhibition, confirmed; shares compounds with SENP7 block; recombinant SENP7, Z-RLRGG-aminoluciferin luminescence, 40 min; inhibition, % at 12.5 µM; 6,200 compounds, 69% hits
Casp3 SENP sel: inhibits human caspase-3 in SENP selectivity test; inhibition, % at 12.5 µM; purified caspase-3, Z-DEVD-aminoluciferin luminescence, 60 min; shares compounds with SENP7 block; AID 488918; 6,200 compounds, 60% hits;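 active = mean inhibition above about 50%, limit read from the data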
Target sequence (P42574 28-227 limits assumed): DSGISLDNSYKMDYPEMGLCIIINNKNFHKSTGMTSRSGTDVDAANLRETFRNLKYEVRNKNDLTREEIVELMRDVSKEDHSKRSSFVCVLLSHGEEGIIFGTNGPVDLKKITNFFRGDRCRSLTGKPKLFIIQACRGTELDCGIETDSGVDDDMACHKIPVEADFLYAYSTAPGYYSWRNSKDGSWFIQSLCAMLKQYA
Luc interf: counter-screen for SENP inhibitors: luminescence interference. inhibition, % at 12.5 µM. 6,200 compounds, 39% hits. shares compounds with SENP7 block. Pre-incubated SENP8/Z-RLRGG-aminoluciferin, luciferase luminescence interference;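 active = mean inhibition above about 50% when retested at one dose, limit read from the data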
Each line names hits and unclear results; the compound was inactive in the other large screens (follow-up assays come after a bar, where shown).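 The calls were made as follows, unless noted: active = mean inhibition above about 50% in the one-dose retest (limit read from the data); inactive = the rest.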

O=C(Nc1cccc(Cl)c1)N1CCc2ccccc2C1	SENP6 block 51 | SENP8 conf inactive | SENP6 confirm inactive | SENP7 confirm 78 | Casp3 SENP sel inactive | Luc interf inactive
Cc1ccc(S(=O)(=O)/N=C(/NNC(=O)c2cccc(Cl)c2)c2ccccc2)cc1	SENP6 block 78.2, SENP7 block 68.2 | SENP8 conf inactive | SENP6 confirm inactive | SENP7 confirm 62.7 | Casp3 SENP sel inactive | Luc interf inactive
Cc1[nH]n(-c2ccc([N+](=O)[O-])cc2)c(=O)c1C=NCCN1CCN(C(=O)c2ccc(Br)cc2)CC1	SENP6 block 64, SENP7 block 88 | SENP8 conf inactive | SENP6 confirm inactive | SENP7 confirm inactive | Casp3 SENP sel 55 | Luc interf 56
O=C(Nc1cc(S(=O)(=O)N2CCOCC2)ccc1N1CCCCC1)c1ccccc1Br	none (no result: Platelet DG rel)
CC1=C(C(=O)N(C(C)C)C(C)C)CC(CC(=O)NC(c2ccccc2)c2ccccc2)C(=O)N1CCCN1CCCC1=O (centres undefined)	none (no result: SENP8 block-1, SENP6 block, Platelet DG rel, SENP7 block)
c1cncc(-c2nnc(-c3cccs3)o2)c1	none
Cc1ccc(O)c(NC(=O)c2noc3c2CCc2ccccc2-3)c1	SENP7 block 66.1 | SENP8 conf inactive | SENP6 confirm inactive | SENP7 confirm inactive | Casp3 SENP sel inactive | Luc interf inactive
CCOC(=O)c1c(C)[nH]c(C)c1C(=O)COC(=O)c1nc2nccc(C)n2n1	none
Clc1ccccc1OCc1nc(-c2ccc(Br)o2)no1	none
Cc1ccc(NC(=O)CSc2nnc(COc3ccccc3F)n2N)cc1S(=O)(=O)N1CCOCC1	none (no result: SENP8 block-1, SENP6 block, Platelet DG rel, SENP7 block)
NC(=O)c1c(NC(=O)c2ccccc2)sc2c1CCc1ccccc1-2	SENP7 block 64 | SENP8 conf inactive | SENP6 confirm inactive | SENP7 confirm inactive | Casp3 SENP sel inactive | Luc interf inactive
Cn1c(O)c(N=NC(=O)c2ccccc2O)c2ccccc21	none
CC(=Nc1ccc(C)c(C)c1)C1=C(O)CSC1=O	SENP6 block 54 | SENP8 conf 58 | SENP6 confirm 56 | SENP7 confirm 82 | Casp3 SENP sel 74 | Luc interf 64
COc1ccc(C2Nc3ccccc3C(=O)N2C2CCCCC2)cc1 (centres undefined)	none
Clc1ccc(/C=N/Nc2ccccn2)cc1	SENP8 block-1 52, SENP7 block 69 | SENP8 conf inactive | SENP6 confirm 54 | SENP7 confirm 72 | Casp3 SENP sel 51 | Luc interf inactive
O=[N+]([O-])c1cc(/C=N/N2CCOCC2)cs1	none
O=C(O)c1ccc(N/N=C/c2c[nH]c3ccccc23)cc1	SENP8 block-1 98, SENP6 block 97, SENP7 block 100 | SENP8 conf 98 | SENP6 confirm 100 | SENP7 confirm 102 | Casp3 SENP sel 96 | Luc interf 97
COc1cc(NC(=O)C2CCCCC2)c(OC)cc1NC(=O)c1ccccc1	none
CCOc1ccccc1C(=O)Nc1cccc(-c2ccc(N3CCOCC3)nn2)c1	SENP8 block-1 55, SENP6 block 78, SENP7 block 70 | SENP8 conf inactive | SENP6 confirm 68 | SENP7 confirm 89 | Casp3 SENP sel 63 | Luc interf inactive
CCOc1ncccc1C(=O)OCC(=O)c1cc(C)n(Cc2ccco2)c1C	SENP6 block 71 | SENP8 conf 70 | SENP6 confirm 66 | SENP7 confirm 87 | Casp3 SENP sel 58 | Luc interf inactive
Cc1ccc(/C(N)=N/OC(=O)c2ccc(Cl)cc2Cl)cc1	SENP6 block 79.0, SENP7 block 64.1 | SENP8 conf inactive | SENP6 confirm 50.2 | SENP7 confirm 84.2 | Casp3 SENP sel inactive | Luc interf 59.1
C/C(=N/OC(=O)c1ccc(F)cc1)c1ccc(C)cc1	SENP8 block-1 55, SENP6 block 60, SENP7 block 71 | SENP8 conf inactive | SENP6 confirm inactive | SENP7 confirm inactive | Casp3 SENP sel inactive | Luc interf inactive
COc1ccccc1OCCCOc1cccc(/C=C2\SC(=O)NC2=O)c1	none
N#Cc1cc2ccc(N3CCOCC3)cc2cc1C#N	SENP8 block-1 88, SENP6 block 91 | SENP8 conf inactive | SENP6 confirm inactive | SENP7 confirm inactive | Casp3 SENP sel inactive | Luc interf inactive
Cc1c(NC(=O)c2nn(CC(C)C)c(=O)c3ccccc23)c(=O)n(-c2ccccc2)n1C	none (no result: Platelet DG rel)
Cc1ccc(Cl)cc1NC(C#N)c1ccccc1 (centres undefined)	none
O=C([C@@H]1CCCN1C(=O)c1cccs1)N1CCN(S(=O)(=O)c2cccc(F)c2)CC1	none (no result: Platelet DG rel)
COc1ccc(/C=C(\C#N)C(=O)Nc2cccc(C)n2)cc1	SENP8 block-1 50.7, SENP6 block 50.5 | SENP8 conf inactive | SENP6 confirm inactive | SENP7 confirm inactive | Casp3 SENP sel inactive | Luc interf inactive
O=[N+]([O-])c1cc(/C=N\Nc2ccccn2)ccc1Cl	none
Nc1cc(Cl)nc(N/N=C/c2ccc([N+](=O)[O-])cc2)n1	none
CSc1ccc(/C=C/C(=O)Nc2ccccc2)cc1	SENP8 block-1 95, SENP6 block 85, SENP7 block 101 (no result: Platelet DG rel) | SENP8 conf 69 | SENP6 confirm 98 | SENP7 confirm 102 | Casp3 SENP sel 97 | Luc interf inactive
O=C(O)/C=C/c1coc2ccc(F)cc2c1=O	none
CCOC(=O)C1=CCN(S(=O)(=O)c2ccccc2Br)C1c1ccc(F)cc1 (centres undefined)	none (no result: SENP8 block-1, SENP6 block, Platelet DG rel, SENP7 block)
CC(C)c1ccc(-c2nnc(SCC(=O)NC3CC3)n2C)cc1	none
COc1ccc(NC(=O)Nc2ccc(OC)cc2)cc1	none
Cc1ccc(Cn2ccc(-c3cnc(-c4ccccc4)s3)n2)cc1	SENP6 block 51.4 | SENP8 conf inactive | SENP6 confirm inactive | SENP7 confirm inactive | Casp3 SENP sel inactive | Luc interf inactive
CCSc1nnc(NC(=O)c2ccc(Br)s2)s1	none
Cc1ccc(S(=O)(=O)NCc2ccccc2)cc1C(=O)N1CCCCCCC1	none
CN(C)S(=O)(=O)Oc1ccc(C(=O)Nc2cccc(Cl)c2)cc1	SENP8 block-1 70, SENP6 block 58, SENP7 block 75 | SENP8 conf 83 | SENP6 confirm 82 | SENP7 confirm 96 | Casp3 SENP sel 63 | Luc interf 72
O=C(Nc1ccc(Oc2ccc3ccccc3c2)cc1)c1ccco1	none
Cc1nc(/N=C\c2ccc(N(C)C)cc2)sc1C	SENP8 block-1 60 | SENP8 conf inactive | SENP6 confirm inactive | SENP7 confirm inactive | Casp3 SENP sel inactive | Luc interf inactive

Assay outcomes: PubChem, several laboratories
